G9a inh – qHTS Assay for Inhibitors of Histone Lysine Methyltransferase G9a; G9a H3K9 monomethylation, AlphaScreen, 2 h; Histone-lysine N-methyltransferase EHMT2 (Homo sapiens), Q96KQ7; Potency, µM (series often up to 102 µM), usual class: inhibitors; AID 504332, 2011; 350,000 compounds, 8.8% hits; note: nearly all actives have a fitted effect of over 75% in size
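Step 1: enzyme (final 20 nM) with compound, 15 min RT. Step 2: substrate peptide 500 nM and SAM 20 uM, 2 h RT. Step 3: anti-H3K9me1 antibody and AlphaScreen beads, 10 min, then plate read.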
HP1b chromo inh – HTS for Inhibitors of HP1-beta Chromodomain Interactions with Methylated Histone Tails; AlphaScreen HP1-beta / biotin-H3K9me3 peptide binding; Potency, µM (doses to about 114 µM), hits mostly inhibitors; 390,000 compounds, 0.56% hits; AID 540317, 2011; note: nearly all actives have a fitted effect of over 70% in size
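Compound inhibition of the preformed complex between 50 nM HP1-beta and 50 nM biotinylated H3K9me3 peptide was read by AlphaScreen. Buffer was PBS pH 7.4 with 0.01% Tween-20. Incubations ran 30 min at room temperature, with 10 ug/mL donor/acceptor beads.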
L3MBTL1 block – qHTS Assay for the Inhibitors of L3MBTL1; Lethal(3)malignant brain tumor-like protein 1 (Homo sapiens), Q9Y468; AlphaScreen L3MBTL1–H3K9me1 peptide binding; Potency, µM (doses to about 57.1 µM), actives largely listed as inhibitors; 230,000 compounds, 0.66% hits; AID 485360, 2010; note: nearly all actives have a fitted effect of over 60% in size
Target sequence (Q9Y468 whole entry, looked up): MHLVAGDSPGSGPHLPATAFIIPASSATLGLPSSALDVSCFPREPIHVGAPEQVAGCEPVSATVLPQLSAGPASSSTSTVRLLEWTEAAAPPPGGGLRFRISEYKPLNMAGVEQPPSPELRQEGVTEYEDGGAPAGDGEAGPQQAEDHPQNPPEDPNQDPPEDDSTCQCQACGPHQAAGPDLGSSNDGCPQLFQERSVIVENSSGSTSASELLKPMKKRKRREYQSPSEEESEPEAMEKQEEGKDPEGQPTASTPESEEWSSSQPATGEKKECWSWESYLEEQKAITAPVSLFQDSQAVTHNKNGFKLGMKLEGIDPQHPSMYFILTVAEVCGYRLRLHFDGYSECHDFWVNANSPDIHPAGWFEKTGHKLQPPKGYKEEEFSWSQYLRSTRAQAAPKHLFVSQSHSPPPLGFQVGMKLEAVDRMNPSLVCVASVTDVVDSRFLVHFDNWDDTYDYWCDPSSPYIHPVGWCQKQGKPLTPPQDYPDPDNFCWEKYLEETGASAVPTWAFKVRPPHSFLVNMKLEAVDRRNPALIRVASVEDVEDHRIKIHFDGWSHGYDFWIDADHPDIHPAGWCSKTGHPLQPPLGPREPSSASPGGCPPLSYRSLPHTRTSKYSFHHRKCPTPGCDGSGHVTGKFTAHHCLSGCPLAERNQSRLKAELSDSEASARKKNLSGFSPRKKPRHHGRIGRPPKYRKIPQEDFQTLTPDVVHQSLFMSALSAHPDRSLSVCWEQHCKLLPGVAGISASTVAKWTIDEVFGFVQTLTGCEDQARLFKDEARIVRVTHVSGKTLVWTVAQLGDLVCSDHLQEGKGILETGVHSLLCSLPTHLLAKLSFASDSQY
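Displacement of a biotinylated histone H3(1-15) peptide monomethylated at Lys9 (75 nM) from L3MBTL1 (50 nM) was measured by AlphaScreen after a 30 min room-temperature compound incubation; cefsulodin titration served as intraplate control.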
PI5P4Ka inh – qHTS for Inhibitors of phosphatidylinositol 5-phosphate 4-kinase (PI5P4K); Phosphatidylinositol 5-phosphate 4-kinase type-2 alpha (Homo sapiens), P48426; PI5P4Kalpha enzyme, ADP-Glo luminescence, 60 min; active compounds read low; max response, %; 330,000 compounds, 1.2% hits; active = max response of -50% or lower; inconclusive = between -30% and -50%; inactive = -30% or higher; note: value at the top dose of about 77 µM
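Compounds were pin-transferred onto PI5P4Kalpha and substrate in HEPES pH 7.4 buffer with EGTA, CHAPS and 5% DMSO. ATP (5 microM final) started the reaction, which ran 60 minutes at room temperature before ADP-Glo detection.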
JMJD2A Tudor – qHTS Assay for Inhibitors of JMJD2A-Tudor Domain; AlphaScreen JMJD2A-Tudor / H3K4me3 peptide binding; Potency, µM (top dose mostly 114 µM), hits mostly inhibitors; 390,000 compounds, 4.4% hits; AID 504339, 2011; note: nearly all actives have a fitted effect of over 50% in size
BAZ2B block – qHTS Assay for Inhibitors of BAZ2B | AlphaScreen BAZ2B-H3K14Ac peptide displacement | Bromodomain adjacent to zinc finger domain protein 2B (Homo sapiens), Q9UIF8 | Potency, µM (doses to about 114 µM), actives largely listed as inhibitors | 360,000 compounds, 4.4% hits; note: nearly all actives have a fitted effect of over 60% in size
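Compounds, titrated to a top concentration of 110 uM, were incubated 30 min at room temperature with preformed BAZ2B/acetyl-K14 H3 peptide complex (50 nM each). Proximity signal was measured by AlphaScreen after 20 min with beads.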
Hits are given with their value; i = inactive; ? = inconclusive; nt = no result shown; ! = a repeat was not active; [ ] = dose if it differs, or a comment. Hits are enriched below; roughly 11% of the tested compounds scored in any of these assays. Unless noted, calls come from the whole dose curve; as a rule, active = well fitted inhibition curve with a large enough effect; inconclusive = small, poorly fitted or top-dose-only effect; inactive = no such curve, though single readings can be large or run the other way.

SMILES	G9a inh	HP1b chromo inh	L3MBTL1 block	PI5P4Ka inh	JMJD2A Tudor	BAZ2B block
CCn1c(SCC(=O)Nc2ccc(N(C)C)cc2)nnc1-c1ccco1	40µM	i	nt	i	i	i
COCCn1c(-c2ccc(-c3ccccc3Cl)o2)nc2c1c(=O)[nH]c(=O)n2CC(C)C	22µM	i	i	nt	i	i
CC1=C(c2ccc(F)cc2)S(=O)(=O)N=C1N1CCC(C(=O)NCCc2ccco2)CC1	i	i	nt	nt	i	i
Cc1n[nH]c(=O)nc1Nc1ccc(O)cc1	79µM	i	nt	nt	i	i
CCOc1ccc(C2/C(=C(\O)c3ccc4c(c3)OCCO4)C(=O)C(=O)N2CCN2CCOCC2)cc1OCC (stereo not drawn)	?	i	nt	i	i	i
FC(F)(F)c1ccc(C2Nc3cccc4cccc(c34)N2)cc1	35.5µM	i	i	i	?	39.8µM
Cc1[nH]c(=O)[nH]c1C(=O)CCCCC(=O)O	1.58µM	i	0.355µM	i	0.891µM	0.891µM
COc1cccc(CNCc2ccc(SC)cc2)c1OC	22µM	?	i	nt	13µM	?
CCOc1ccc(CN2C(=O)c3ccccc3Sc3ccc(C(=O)O)cc32)cc1	i	i	nt	nt	i	i
O=C(CN1CCOCC1)NNC(=S)Nc1ccc(Cl)cc1	40µM	i	i	i	i	?
CCC(=O)OCc1cc(=O)n2nc(C3CC3)sc2n1	i	i	nt	nt	i	i
Cc1ccc(NC(=S)N(Cc2ccc(Br)cc2)Cc2ccc(C(=O)O)cc2)cc1C	45µM	i	nt	i	i	i
COc1ccccc1N1CCN(C(=O)C2CCN(S(=O)(=O)Cc3ccccc3)CC2)CC1	i	i	nt	nt	i	i
Cc1ccc(/C=N/N=C2/NC(=O)C(CC(=O)N3CCOCC3)S2)cc1 (stereo not drawn)	28µM	i	i	i	i	?
CCOC(=O)c1sc2nc(-c3ccco3)c3c(c2c1N)CC(C)(C)OC3	?	i	i	?	i	i
Cc1ccc(-c2csc(NC(=O)c3cccc(S(=O)(=O)N4CCN(C)CC4)c3)n2)cc1	?	i	i	i	i	i
Cc1cccc(C)c1NC(=O)CN(C)C(=O)c1cccc(-n2cccc2)c1	50µM	?	28µM	?	8.9µM	50µM
CSc1nsc(/C=C/Nc2ccc(F)cc2F)c1C#N	31.6µM	i	?	i	?	?
COc1cc(/C=C(/C(=O)O)c2ccc(-c3ccccc3)cc2)cc(OC)c1OC	i	i	nt	i	i	i
COc1ccc(Nc2c(-c3ccc(C)o3)nc3cc(C)ccn23)cc1	15.8µM	i	nt	nt	?	?
Cc1cc(N)c2ccccc2[n+]1CCCCCCCCCCCCCC[n+]1c(C)cc(N)c2ccccc21	0.398µM	nt	nt	nt	nt	nt
Cc1cc(SCc2ccc(Cl)cc2)nc(=O)[nH]1	i	i	nt	i	i	i
Cc1ccc(S(=O)(=O)c2cn(C)c3cc(N4CCOCC4)c(F)cc3c2=O)c(C)c1	i	i	nt	nt	i	i
COc1ccc(CNC(=O)Cn2c(=O)n3nc(-c4ccc(OC)cc4)nc3c3ccccc32)cc1	i	i	nt	nt	i	i
CN1CCN(C(=O)c2cn(C)c3ccc(S(=O)(=O)N(C)C4CCCCC4)cc3c2=O)CC1	56µM	i	nt	i	i	i
SMILES	G9a inh	HP1b chromo inh	L3MBTL1 block	PI5P4Ka inh	JMJD2A Tudor	BAZ2B block
N#Cc1nc(NCCCCO)nc(Nc2ccccc2)n1	nt	nt	nt	nt	i	nt
CC1CCCN(Cc2ccc(OCc3ccccc3)cc2)C1 (stereo not drawn)	nt	i	i	i	i	i
O=C(Nc1nnc(-c2ccc(F)cc2)o1)c1cccc([N+](=O)[O-])c1	i	i	i	?	i	?
CCN1CCN(Cc2c(O)ccc3c(=O)c(Oc4ccccc4C(C)C)c(C(F)(F)F)oc23)CC1	i	i	nt	nt	i	i
O=C(O)C1Cc2ccccc2CN1C(=O)CSc1nnc2ccccn12 (stereo not drawn)	50µM	i	nt	i	i	nt
Cc1cc(C)c(Cn2c(C(O)c3ccccc3)nc3ccccc32)c(C)c1 (stereo not drawn)	i	i	nt	nt	?	i
COc1ccc(N2CCN(C(=O)Cc3csc(NC(=O)Nc4ccccc4OC)n3)CC2)cc1	7.94µM	i	i	i	?	?
O=C(CN1CC(=O)Oc2ccccc21)OCC(=O)c1ccc(Br)cc1	nt	i	nt	i	20µM	nt
CCC(=O)N1c2ccccc2NC2=C(C(=O)CCC2)C1c1ccc(N(C)C)cc1 (stereo not drawn)	50µM	i	i	i	i	i
Cc1ccc(-c2nn(-c3ccccc3)cc2CO)cc1	i	i	nt	i	i	i
CCC(C)(C)C(=O)O[C@@H]1C[C@H](C)C=C2C=C[C@H](C)[C@@H](CC[C@H]3C[C@@H](O)CC(=O)O3)[C@H]21	i[21.5 µM]	nt	nt	nt	nt	nt
Fc1ccc(Br)cc1C1C=C(c2ccc(Br)s2)Nc2ncnn21 (stereo not drawn)	10µM	i	i	i	?	?
CSc1nccc(-c2nn(-c3ccc(C)cc3)ccc2=O)n1	i	i	nt	i	56µM	25µM
Cc1ccccc1NC(=S)/C(=C(\[O-])c1ccc(C)c([N+](=O)[O-])c1)[n+]1ccccc1	?	i	i	i	i	?
CCC(C)Nc1c([N+](=O)[O-])cc(C)cc1[N+](=O)[O-] (stereo not drawn)	40µM	?	?	i	20µM	32µM
CCc1c(C)sc2c1CCN(C(=O)Nc1ccc(F)c(Cl)c1)C2c1ccc(F)cc1 (stereo not drawn)	i	i	nt	nt	i	i
CC(=O)Oc1ccc(NC(=O)Cc2ccccc2)c(C(=O)O)c1	71µM	i	i[11.4 µM]	i	i	?
COc1cc(/C=N\Nc2nncn2N)ccc1OC(C)=O	71µM	i	nt	i	i	i
O=C(NCc1noc2ccccc12)N1CCN(c2ccccc2)CC1	i	i	nt	nt	i	i
C/C(=N\N1CCN(c2ccccc2)CC1)c1ccco1	56µM	i	i	i	i	?
O=C(NNc1c2ccccc2nc2ccccc12)c1cccc(O)c1	?	?	i	i	45µM	35µM
COc1ccc(C2C(C#N)=C(N)OC(C(C)(C)C)=C2C#N)cc1OC (stereo not drawn)	i	i	i	i	i	i
C=CCn1cc(/C=N/NC(=O)COc2cccc3cccnc23)c2ccccc21	?	i	i	i	?	?
Cc1ccccc1C(OCCN(C)C)c1ccccc1 (stereo not drawn)	39.8µM!	i	i	i	28.2µM!	i
O=C1CC(N(O)C2CC(=O)N(Cc3ccccc3)C2=O)C(=O)N1Cc1ccccc1 (stereo not drawn)	nt	i	i	i	i	i
SMILES	G9a inh	HP1b chromo inh	L3MBTL1 block	PI5P4Ka inh	JMJD2A Tudor	BAZ2B block
Cc1cc(C)c(OCCN2CCOCC2)c(Cl)c1	31.6µM	?	i	i	28.2µM	?
CC(=O)N1CCCc2cc(S(=O)(=O)N3CCC(C(=O)NCc4cccc(C)c4)CC3)ccc21	i	i	nt	nt	i	i
Cc1ccc(N2C(=O)N3[C@H](c4ccc(F)cc4)[C@@H]4C(=O)N(C5CCCCC5)C(=O)[C@@H]4[C@]3(C)C2=O)cc1	nt	i	i	-65	i	i
COc1ccc2c(c1)CCc1sc(NC(=O)c3ccc(Br)cc3)nc1-2	?	i	nt	nt	i	i
CCOc1ccc(CSCCNC(=S)Nc2ccc(OC)cc2)cc1	i	i	i	i	i	i
CN1CCC2(CC1)CCN(C(=O)c1cc(C(F)(F)F)cc(C(F)(F)F)c1)CC2	i[12.7 µM]	nt	nt	nt	nt	nt

Source: PubChem
